B1: CTTA (dsDNA)
DNA 1: GCTATCTAGTGCTCAGTACGCACTGCTTAAGGAAACTTCTGGCAGGACCAGGTCATGAGATCGGAAGAGCACACGTCTGAACTCCAGTCA
DNA 2: TGACTGGAGTTCAGACGTGTGCTCTTCCGATCTCATGACCTGGTCCTGCCAGAAGTTTCCTTAAGCAGTGCGTACTGAGCACTAGATAGC
RNA: AAUUUCUACUCUUGUAGAUAGGAAACUUCUGGCAGGACC
B2: CTTC (dsDNA)
DNA 1: GCTATCTAGTGCTCAGTACGCACTGCTTCAGGAAACTTCTGGCAGGACCAGGTCATGAGATCGGAAGAGCACACGTCTGAACTCCAGTCA
DNA 2: TGACTGGAGTTCAGACGTGTGCTCTTCCGATCTCATGACCTGGTCCTGCCAGAAGTTTCCTGAAGCAGTGCGTACTGAGCACTAGATAGC
RNA: AAUUUCUACUCUUGUAGAUAGGAAACUUCUGGCAGGACC
B3: GTTC (dsDNA)
DNA 1: GCTATCTAGTGCTCAGTACGCACTGGTTCAGGAAACTTCTGGCAGGACCAGGTCATGAGATCGGAAGAGCACACGTCTGAACTCCAGTCA
DNA 2: TGACTGGAGTTCAGACGTGTGCTCTTCCGATCTCATGACCTGGTCCTGCCAGAAGTTTCCTGAACCAGTGCGTACTGAGCACTAGATAGC
RNA: AAUUUCUACUCUUGUAGAUAGGAAACUUCUGGCAGGACC
B4: TATG (dsDNA)
DNA 1: GCTATCTAGTGCTCAGTACGCACTGTATGAGGAAACTTCTGGCAGGACCAGGTCATGAGATCGGAAGAGCACACGTCTGAACTCCAGTCA
DNA 2: TGACTGGAGTTCAGACGTGTGCTCTTCCGATCTCATGACCTGGTCCTGCCAGAAGTTTCCTCATACAGTGCGTACTGAGCACTAGATAGC
RNA: AAUUUCUACUCUUGUAGAUAGGAAACUUCUGGCAGGACC
B5: GTTA (dsDNA)
DNA 1: GCTATCTAGTGCTCAGTACGCACTGGTTAAGGAAACTTCTGGCAGGACCAGGTCATGAGATCGGAAGAGCACACGTCTGAACTCCAGTCA
DNA 2: TGACTGGAGTTCAGACGTGTGCTCTTCCGATCTCATGACCTGGTCCTGCCAGAAGTTTCCTTAACCAGTGCGTACTGAGCACTAGATAGC
RNA: AAUUUCUACUCUUGUAGAUAGGAAACUUCUGGCAGGACC
B6: TATC (dsDNA)
DNA 1: GCTATCTAGTGCTCAGTACGCACTGTATCAGGAAACTTCTGGCAGGACCAGGTCATGAGATCGGAAGAGCACACGTCTGAACTCCAGTCA
DNA 2: TGACTGGAGTTCAGACGTGTGCTCTTCCGATCTCATGACCTGGTCCTGCCAGAAGTTTCCTGATACAGTGCGTACTGAGCACTAGATAGC
RNA: AAUUUCUACUCUUGUAGAUAGGAAACUUCUGGCAGGACC
B7: GTTG (dsDNA)
DNA 1: GCTATCTAGTGCTCAGTACGCACTGGTTGAGGAAACTTCTGGCAGGACCAGGTCATGAGATCGGAAGAGCACACGTCTGAACTCCAGTCA
DNA 2: TGACTGGAGTTCAGACGTGTGCTCTTCCGATCTCATGACCTGGTCCTGCCAGAAGTTTCCTCAACCAGTGCGTACTGAGCACTAGATAGC
RNA: AAUUUCUACUCUUGUAGAUAGGAAACUUCUGGCAGGACC
B8: TATA (dsDNA)
DNA 1: GCTATCTAGTGCTCAGTACGCACTGTATAAGGAAACTTCTGGCAGGACCAGGTCATGAGATCGGAAGAGCACACGTCTGAACTCCAGTCA
DNA 2: TGACTGGAGTTCAGACGTGTGCTCTTCCGATCTCATGACCTGGTCCTGCCAGAAGTTTCCTTATACAGTGCGTACTGAGCACTAGATAGC
RNA: AAUUUCUACUCUUGUAGAUAGGAAACUUCUGGCAGGACC
B9: TCCC (dsDNA)
DNA 1: GCTATCTAGTGCTCAGTACGCACTGTCCCAGGAAACTTCTGGCAGGACCAGGTCATGAGATCGGAAGAGCACACGTCTGAACTCCAGTCA
DNA 2: TGACTGGAGTTCAGACGTGTGCTCTTCCGATCTCATGACCTGGTCCTGCCAGAAGTTTCCTGGGACAGTGCGTACTGAGCACTAGATAGC
RNA: AAUUUCUACUCUUGUAGAUAGGAAACUUCUGGCAGGACC
B10: GTTT (dsDNA)
DNA 1: GCTATCTAGTGCTCAGTACGCACTGGTTTAGGAAACTTCTGGCAGGACCAGGTCATGAGATCGGAAGAGCACACGTCTGAACTCCAGTCA
DNA 2: TGACTGGAGTTCAGACGTGTGCTCTTCCGATCTCATGACCTGGTCCTGCCAGAAGTTTCCTAAACCAGTGCGTACTGAGCACTAGATAGC
RNA: AAUUUCUACUCUUGUAGAUAGGAAACUUCUGGCAGGACC
B11: CTTT (dsDNA)
DNA 1: GCTATCTAGTGCTCAGTACGCACTGCTTTAGGAAACTTCTGGCAGGACCAGGTCATGAGATCGGAAGAGCACACGTCTGAACTCCAGTCA
DNA 2: TGACTGGAGTTCAGACGTGTGCTCTTCCGATCTCATGACCTGGTCCTGCCAGAAGTTTCCTAAAGCAGTGCGTACTGAGCACTAGATAGC
RNA: AAUUUCUACUCUUGUAGAUAGGAAACUUCUGGCAGGACC
B12: TCTA (dsDNA)
DNA 1: GCTATCTAGTGCTCAGTACGCACTGTCTAAGGAAACTTCTGGCAGGACCAGGTCATGAGATCGGAAGAGCACACGTCTGAACTCCAGTCA
DNA 2: TGACTGGAGTTCAGACGTGTGCTCTTCCGATCTCATGACCTGGTCCTGCCAGAAGTTTCCTTAGACAGTGCGTACTGAGCACTAGATAGC
RNA: AAUUUCUACUCUUGUAGAUAGGAAACUUCUGGCAGGACC
B13: CTTG (dsDNA)
DNA 1: GCTATCTAGTGCTCAGTACGCACTGCTTGAGGAAACTTCTGGCAGGACCAGGTCATGAGATCGGAAGAGCACACGTCTGAACTCCAGTCA
DNA 2: TGACTGGAGTTCAGACGTGTGCTCTTCCGATCTCATGACCTGGTCCTGCCAGAAGTTTCCTCAAGCAGTGCGTACTGAGCACTAGATAGC
RNA: AAUUUCUACUCUUGUAGAUAGGAAACUUCUGGCAGGACC

Target: dAsCas12a WT (Acidaminococcus sp., UniProt U2UMQ6 1-1307, D908A;E993A;D1235A)
Experiment: Spec-seq (native PAGE EMSA with sequencing of bound and unbound); 25 mM Tris-HCl pH 7.4, 150 mM KCl, 5 mM MgCl2, 10% glycerol, 1 mM DTT, 40 ng/uL salmon sperm DNA; 400 nM Cas12a, 480 nM crRNA, 50 nM library, 37 C 1 h; native P; high values mean tight binding
Conditions: not given

Binder	binding signal [lnKA]
B1	-6.66
B2	-6.68
B3	-7.08
B4	-9
B5	-6.86
B6	-8.56
B7	-7.73
B8	-8
B9	-8.69
B10	-8.41
B11	-8.63
B12	-6.18
B13	-7.38

Target: dAsCas12a Ultra (Acidaminococcus sp., UniProt U2UMQ6 1-1307, M537R;F870L;D908A;E993A;D1235A)
Experiment: Spec-seq (native PAGE EMSA with sequencing of bound and unbound); 25 mM Tris-HCl pH 7.4, 150 mM KCl, 5 mM MgCl2, 10% glycerol, 1 mM DTT, 40 ng/uL salmon sperm DNA; 400 nM Cas12a, 480 nM crRNA, 50 nM library, 37 C 1 h; native PAGE at room temperature; high values mean tight binding
Conditions: protein: recombinant

Binder	binding signal [lnKA]
B1	-4.22
B2	-4.32
B3	-4.74
B4	-8.06
B5	-4.67
B6	-7.72
B7	-5.6
B8	-7.14
B9	-6.14
B10	-7.18
B11	-7.25
B12	-3.71
B13	-5.08

Target: dAsCas12a E174R (Acidaminococcus sp., UniProt U2UMQ6 1-1307, E174R;D908A;E993A;D1235A)
Experiment: as above
Conditions: protein: recombinant

Binder	binding signal [lnKA]
B1	-2.38
B2	-3.79
B3	-4.51
B4	-6.65
B5	-3
B6	-6.33
B7	-5.33
B8	-4.71
B9	-6.06
B10	-6.98
B11	-6.84
B12	-2.54
B13	-4.65

Target: dAsCas12a S542R (Acidaminococcus sp., UniProt U2UMQ6 1-1307, S542R;D908A;E993A;D1235A)
Experiment: as above
Conditions: protein: recombinant

Binder	binding signal [lnKA]
B1	-4.07
B2	-4.75
B3	-4.83
B4	-7.42
B5	-4.46
B6	-7.21
B7	-5.32
B8	-6.54
B9	-1.93
B10	-7.04
B11	-7.35
B12	-4.59
B13	-5.07

Target: dAsCas12a K548R (Acidaminococcus sp., UniProt U2UMQ6 1-1307, K548R;D908A;E993A;D1235A)
Experiment: as above
Conditions: protein: recombinant

Binder	binding signal [lnKA]
B1	-5.75
B2	-5.73
B3	-5.84
B4	-7.66
B5	-6
B6	-6.57
B7	-6.8
B8	-6.91
B10	-8.38
B11	-8.41
B12	-8.57
B13	-6.66

Target: d-enCas12a (Acidaminococcus sp., UniProt U2UMQ6 1-1307, E174R;S542R;K548R;D908A;E993A;D1235A)
Experiment: as above
Conditions: protein: recombinant

Binder	binding signal [lnKA]
B1	-0.581
B2	-0.728
B3	-0.632
B4	-1.93
B5	-0.547
B6	-0.993
B7	-1.41
B8	-0.769
B9	-0.958
B10	-2.65
B11	-2.97
B12	-3.31
B13	-1.7

Target: d-enCas12a-Ultra (Acidaminococcus sp., UniProt U2UMQ6 1-1307, E174R;S542R;K548R;M537R;F870L;D908A;E993A;D1235A)
Experiment: as above
Conditions: protein: recombinant

Binder	binding signal [lnKA]
B1	-0.177
B2	-0.217
B3	-0.198
B4	-0.687
B5	-0.184
B6	-0.399
B7	-0.361
B8	-0.324
B9	-0.245
B10	-0.552
B11	-0.647
B12	-0.837
B13	-0.41
